Measurements from ChEMBL document CHEMBL3988442, “University of Dundee, Small-Polar-MMV Screening Library” (2021).
Screen size: about 53,000 compounds; about 900 (1.7%) showed an effect of 50% or more. This is one part of a sample in which strong results are shown more often than they occur.

System: Mycobacterium tuberculosis
Assay: Cornell - Phenotypic assay to identify agents that inhibit growth of Mycobacterium tuberculosis
Format: functional
Set-up: scale not given: direction of the effect not stated beside the values
Settings: 10 mM as filed; unlikely as a test dose

Compound	Percent Effect
Cc1nc(NCc2cccc(F)c2)cc(C2CCNCC2)n1.Cl	-9.727%
COCCN(C)CC(=O)N1C[C@@H](C)[C@](O)(C(C)C)C1	28.76%
C[C@H](NC(=O)N1CCN(c2ccc(Cl)cc2)CC1)C(=O)N1CCSCC1	11.26%
c1ccc2oc(CCCN3CCCC3Cn3cncn3)nc2c1 (centres undefined)	23.86%
CC(C)c1ccc(CN[C@@H]2COC[C@H]2c2ccc(F)cc2)cc1	38.02%
COc1cc2nc(NCc3cc(C)on3)nc(N)c2cc1OC	-7.413%
CCCN1C[C@H]2CC[C@@H]1CN(Cc1ccc(Cn3cccn3)cc1)C2	-2.42%
CCC(=O)N1CCC(c2nc(N3CCCCC3)ncc2S(C)(=O)=O)CC1	49.28%
CCS(=O)(=O)N1CCc2ccc(NC(=O)Nc3cccc(C)c3)cc21	35.62%
Cc1cc(-c2cnc(NCc3ccccn3)nc2C(C)C)on1	76.78%
NC1(c2nc(-c3cccs3)cc(=O)[nH]2)CCCCC1	-54.45%
Cc1ncc2c(n1)CN(CC(=O)Nc1c(C)nn(C)c1C)CC2	-7.381%
CC(NC(=O)N1CCN(c2ncccn2)CC1)c1ccc(C#N)cc1 (centres undefined)	-12.2%
Cc1nc(NCCO)cc(C(C)Cn2nc(C)c(C)c2C)n1 (centres undefined)	-14.61%
CCN(CC)S(=O)(=O)CC(=O)N1CCc2ccc(Cl)cc21	4.859%
Cc1nn(C)cc1S(=O)(=O)N[C@@H]1CC[C@@H](n2ccnc2C)[C@@H]1O	-21.64%
O=C(O)C(F)(F)F.O=C1COC2(CCN(Cc3cccs3)CC2)CN1c1cncnc1	13.06%
CC(C)c1noc(CCC(=O)Nc2cc(F)ccc2F)n1	-35.92%
Cn1ncc2c1CCCN(C(=O)C1CCCC1)C2	10.97%
Cc1cc(C)nc(N2CCC(c3noc(C)n3)CC2)n1	-1.548%
Cn1cc(S(=O)(=O)Nc2c(F)cccc2N2CCCC2)cn1	-1.726%
OC1(CN2CCCC(Cn3cncn3)C2)CCCCC1 (centres undefined)	2.144%
Cc1ccc(CNS(=O)(=O)CCCC#N)cc1F	6.478%
O=C(Nc1ccccc1OC1CCOC1)c1ccon1 (centres undefined)	-36.9%
COC(=O)C1CCN(C(=O)c2nnc3ccc(C)cc3n2)CC1	-19.31%
Cc1csc(CN2C[C@@H]3COC[C@]3(C(=O)NCc3ccco3)C2)n1	99.79%

Compound	Percent Effect
CCN(Cc1ccncc1)CC1(O)CCN(C(=O)c2cccc(C)n2)C1 (centres undefined)	-8.223%
Cc1noc([C@H]2C[C@H]3OCC[C@H]3N(Cc3ccc(F)cc3)C2)n1.O=C(O)C(F)(F)F	52.79%
CCS(=O)(=O)N1CCC2(CC1)CN(CC1CCOC1)c1ccccc12.O=C(O)C(F)(F)F (centres undefined)	-6.416%
Cc1nc(CCNC(=O)NCc2cccc(N(C)C)n2)cs1	-57.29%
CN(C)c1nccc(C2CCN(c3ncccn3)CC2)n1	38.24%
O=C(NCc1cccs1)NCC(O)c1ccoc1 (centres undefined)	18.49%
CC(=O)N1CCCN(C(=O)c2cnn(-c3ccccc3Cl)c2)CC1	-28.49%
COCCC(=O)N1CCCC1c1nc(C)c2c(n1)N(C)C(=O)CC2 (centres undefined)	9.481%
Cc1noc(NC(=O)CCNC(=O)c2ccc(Br)cc2)n1	-19.08%
Cn1nccc1NCc1cc2cc(F)ccc2o1	-27.44%
CSCc1ccc(N2CCN(c3ccc(Cl)cn3)CC2)nc1	-11.59%
COc1ncc(CN2C[C@@H]3CC[C@@](O)(c4ccc(C)cn4)[C@@H]3C2)cn1.O=C(O)CC(O)(CC(=O)O)C(=O)O	-1.54%
Cc1ccc(CN(CCN(C)C)Cc2c(C)nc3sccn23)o1.O=C(O)CC(O)(CC(=O)O)C(=O)O	26.14%
COc1cccc(OC2CN(C(=O)c3sccc3C)C2)c1	55.64%
Cc1noc(NC(=O)c2ccc(Br)cc2)n1	106.9%
NC(=O)c1cc2c(nc1Oc1ccccc1CN1CCCCC1)CCC2	23.43%
COCCn1ccc2cc(C(=O)NC3CCOC(C)(C)C3)ccc21 (centres undefined)	51.29%
NC(CC1CCCC1)c1ccc(Oc2ccccc2)cc1 (centres undefined)	105%
Cc1ccccc1NC1CCN(C(=O)CCc2ccco2)CC1	50.28%
CC(C)=CCN1C[C@@H]2CN(C(=O)c3ccc(CO)cc3)C[C@]2(C(=O)O)C1	22.99%
COCCNC(=O)c1sc2ccccc2c1C1CCC(CN)CC1.Cl (centres undefined)	-3.556%
CS(=O)(=O)N1CCO[C@@H]2CN(C(=O)C3CC(F)(F)C3)C[C@@H]2C1	-22.45%
CCN1CC(COC(=O)c2ccccc2Cl)CC1=O (centres undefined)	9.93%
CCCN(CCn1c(=O)oc2ccccc21)CC1CC1	69.63%
O=C(C1CC1)N1CCCC(C2=Nc3ccccc3S(=O)(=O)N2)C1 (centres undefined)	29.99%
CC(C)c1nc(-c2cc(C(=O)NCCCO)c3ccccn23)cs1	21.42%

Compound	Percent Effect
OCCn1nccc1C1CCN(CCOc2ccccc2)CC1	-26.3%
COc1ccc(C2CN(c3nc(C)cc(C)n3)CCN2C(C)=O)cc1 (centres undefined)	37.66%
OCC1CN(Cc2nc(C(F)(F)F)cs2)c2ccccc2O1 (centres undefined)	105.7%
CN1CCO[C@H]2CN(C(=O)c3ccoc3)C[C@H]21.O=C(O)C(F)(F)F	6.414%
CCCc1ccc(N2CCN(Cc3nc4ccccc4n3C)CC2)cc1	-0.4475%
CCc1cnc(N2CC[C@H]3[C@@H]2CCC(=O)N3c2ccccc2)nc1.O=C(O)C(F)(F)F	-28.43%
Cc1cc(N2CCOCC2)ccc1NC(C)c1nc(C(C)C)no1 (centres undefined)	72.08%
Cc1ccc(NC(=O)CS(=O)(=O)NC2CCC(C)CC2)nc1 (centres undefined)	59.09%
COc1ccc(-c2nc(CN3CC(n4nc(C)cc4C)C3)no2)cc1	46.41%
Cn1nccc1NC(=O)CN1CCc2sccc2C1	-1.554%
O=C(NCCOc1ccccc1)NCC(O)c1cccs1 (centres undefined)	1.907%
COc1ccc(S(=O)(=O)N2CCOC(C)(C(N)=O)C2)cc1 (centres undefined)	55.81%
Cc1cc(-c2cnc(NC3CCCCC3)nc2-c2ccco2)on1	97.15%
COCc1nnc(C(=O)N2CCCC(O)C2)o1 (centres undefined)	-16.94%
O=C(Nc1ccccc1OC1CCOC1)c1[nH]nc2c1CCCC2 (centres undefined)	80.23%
N#Cc1ncn(CCC(=O)Nc2c(Cl)cccc2Cl)n1	58.03%
COc1ccc(CNC(=O)NC(C)(C(=O)O)c2ccco2)cc1F (centres undefined)	-25.47%
CCOc1ccccc1N1CCN(C(=O)NCc2cc[nH]n2)CC1	-20.55%
O=C(Cc1ccccc1O)Nc1ccc(N2CCCC2)nc1	-5.098%
CCOc1ncccc1NC(=O)N1CCC(n2cncn2)CC1	14.59%
COCCN(C)C(C(=O)O)c1ccc(Cl)c(F)c1 (centres undefined)	-23.65%
O=C1CO[C@H]2CN(Cc3cccc(F)c3F)C[C@@H]2N1C1CCOCC1	-21.84%
CCOCC1CN(C(=O)c2ccnnc2)Cc2cnn(CC)c21.O=C(O)C(F)(F)F (centres undefined)	10.27%
Nc1cccnc1N1CCN(c2ccccc2)CC1	11.1%
CCNC(c1ccc(C)cc1)c1cccnc1 (centres undefined)	-8.954%
Cc1ccc2nnc(C(=O)NCC3CCCC3)nc2c1	99.7%

Compound	Percent Effect
C1CC(CN2C[C@@H]3C[C@@H](c4nnc(C5CC5)o4)O[C@@H]3C2)C1	-19.97%
CCN1CCCC(O)(c2nc(C)c(CCOc3ccccc3Cl)s2)CC1 (centres undefined)	12.65%
Cc1noc(NC(=O)c2cccc(Br)c2)n1	106.3%
O=C(c1cnc2ccc(F)cc2c1NCc1ccccn1)N1CCCC1	5.685%
Cc1cc(C(F)(F)F)nc(CNc2cc(C)nc3cc(C)nn23)n1	13.97%
Cn1nc(CN2CCCN(C3CCCC3)CC2)c2c(Cl)cccc21	60.03%
Cn1ccc(CNC(=O)Nc2ccc(S(=O)(=O)C(F)F)cc2)c1	50.21%
Cc1ccc(-c2cc(C(=O)NCCC3=CCCCC3)[nH]n2)o1	52.86%
CNS(=O)(=O)c1cccc(S(=O)(=O)Nc2ncc(C)s2)c1	51.19%
COc1ccc(C)cc1NC(=O)Nc1cnc(O)nc1O	28.36%
CC(=O)N1CCC(CCc2ccnc(NC(=O)c3ccccn3)c2)CC1	-18.95%
COc1cc(N2CCC3(CC2)CN(C)C(=O)CO3)ncn1	-14.83%
CC(=O)N1CCN(C(C)c2ccc(Br)cc2)CC1 (centres undefined)	29.59%
CCCS(=O)(=O)N1CCC2(CC1)CN(CC1CCOC1)c1ccccc12.O=C(O)C(F)(F)F (centres undefined)	53.88%
CCN1CCN(C(=O)c2cc(-c3ccc(C)o3)n[nH]2)[C@H]2CS(=O)(=O)C[C@H]21	-0.2092%
CCC(CN1CCCC1)n1cncc1-c1cnn(-c2ccc(F)cc2)c1.Cl (centres undefined)	20.09%
CCN(Cc1ncc(C(C)(C)C)o1)Cc1ccccc1C	-5.269%
CC(CC(=O)NS(C)(=O)=O)C1CCCCC1 (centres undefined)	-16.66%
O=C(c1cc[nH]n1)N1CCc2c(nc(N3CCCCC3)[nH]c2=O)C1	11.2%
Cc1csc(CNC(=O)N2CCN(Cc3ccco3)CC2)n1	5.266%
CCc1cc(=O)n(CC(=O)N2CCCC2)c(-c2ccc(F)cc2)n1	28.21%
CC(C)CCN1C(=O)C2(NC(=O)c3ccccc3O2)c2ccccc21 (centres undefined)	40.69%
Cc1cnn(CC2CN(CCc3cccs3)CCO2)c1 (centres undefined)	13.16%
Cc1ccc(CN(CCCN(C)C)Cc2cnc(N(C)C)nc2)o1.O=C(O)CC(O)(CC(=O)O)C(=O)O	-2.664%
c1ccc(-n2ncc(CN3CCCC(Cn4cncn4)C3)n2)cc1 (centres undefined)	2.145%
CCN(Cc1ccncc1)CC1(O)CCN(C(=O)c2cnn(C)c2)C1 (centres undefined)	-5.524%
